Several values for one entry are separate records, joined by “and”; a condition that tells them apart may be missing. Equal entries are not always repeated. About 2,000 (36%) of roughly 5,500 compounds were called active. Inconclusive results (about 18%) are left out. Cut-off read from the data, not from the text of the source: active = normalized growth mostly below about 0.91 (no sharp cut-off); inconclusive = no clear call, values can overlap the other calls; inactive = mostly above about 0.92. The list shows a part of the results.
Experiment: chemical genetic growth profiling, strain panel (AID 1159580);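 note: tested at 20 µM; growth read once vehicle control cultures reached saturation at 30 °C; 1 = growth at the plate median or of vehicle wells; lower values mean less growth of the strain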
Conditions: S. cerevisiae deletion strains, growth OD

Measured: normalized growth

Cc1ncc(CNC(=O)N(CCCl)N=O)c(N)n1
inactive: locus YAL013W, strain DEP1, active compounds read low 1.01 and 1 | locus YAL021C, strain ccr4, active compounds read low 0.948 | locus YAL026C, strain drs2, active compounds read low 1.02 | locus YAL030W, strain snc1, active compounds read low 1.01 | locus YAL040C, strain CLN3, active compounds read low 0.981 | locus YBL061C, strain skt5, active compounds read low 1.01 | locus YBR009C, strain hhf1, active compounds read low 0.992 | locus YBR021W, strain FUR4, active compounds read low 0.994 | locus YBR023C, strain chs3, active compounds read low 1 | locus YBR171W, strain sec66, active compounds read low 1.02 | locus YBR229C, strain ROT2, active compounds read low 1.03 | locus YBR231C, strain swc5, active compounds read low 1.03 | locus YBR279W, strain paf1, active compounds read low 1 | locus YCL011C, strain gbp2, active compounds read low 1 | locus YCL016C, strain dcc1, active compounds read low 0.978 | locus YCL029C, strain bik1, active compounds read low 0.985 | locus YCL061C, strain MRC1 (second series), active compounds read low 1 | locus YCL061C, strain MRC1, active compounds read low 0.999 | locus YCL069W, strain vba3, active compounds read low 1.01 | locus YCR088W, strain abp1, active compounds read low 1.01 | locus YDL005C, strain med2, active compounds read low 1.01 | locus YDL035C, strain GPR1, active compounds read low 1 | locus YDL040C, strain nat1, active compounds read low 1.02 | locus YDL074C, strain BRE1, active compounds read low 1.02 | locus YDL101C, strain DUN1, active compounds read low 1.01 | locus YDL134C, strain PPH21, active compounds read low 1.03 | locus YDL185W, strain tfp1, active compounds read low 0.985 | locus YDL192W, strain arf1, active compounds read low 0.997 | locus YDR001C, strain nth1, active compounds read low 1.01 | locus YDR069C, strain doa4, active compounds read low 1.02 | locus YDR101C, strain arx1, active compounds read low 0.983 | locus YDR137W, strain rgp1, active compounds read low 1.04 | locus YDR150W, strain NUM1, active compounds read low 1.03 and 0.998 | locus YDR159W, strain sac3, active compounds read low 1.08 | locus YDR162C, strain NBP2, active compounds read low 1 | locus YDR195W, strain ref2 0.993 | locus YDR297W, strain sur2, active compounds read low 1.02 | locus YDR318W, strain mcm21, active compounds read low 1 | locus YDR334W, strain swr1, active compounds read low 1.02 | locus YDR335W, strain msn5, active compounds read low 1.01 | locus YDR363W, strain ESC2, active compounds read low 1 | locus YDR388W, active compounds read low 0.986 | locus YDR392W, strain spt3, active compounds read low 0.917 | locus YDR502C, strain sam2, active compounds read low 0.99 | locus YEL003W, strain gim4, active compounds read low 1.01 | locus YEL037C, strain rad23, active compounds read low 1.01 | locus YEL061C, strain CIN8 (second series), active compounds read low 1.01 | locus YEL061C, strain CIN8, active compounds read low 1.02 | locus YER002W, strain NOP16, active compounds read low 1 | locus YER015W, strain faa2, active compounds read low 0.982 | locus YER016W, strain bim1, active compounds read low 1.02 | locus YER110C, active compounds read low 0.979 | locus YER111C, strain swi4, active compounds read low 1.01 | locus YER155C, strain BEM2 (second series), active compounds read low 1.03 | locus YER155C, strain BEM2, active compounds read low 1 | locus YER167W, strain BCK2, active compounds read low 1.01 | locus YFR010W, strain ubp6, active compounds read low 1.01 | locus YGL078C, strain dbp3, active compounds read low 0.991 | locus YGL086W, strain mad1, active compounds read low 1 | locus YGL167C, strain pmr1, active compounds read low 1 | locus YGL173C, strain kem1, active compounds read low 1.01 | locus YGL227W, strain vid30, active compounds read low 1.01 | locus YGL240W, strain doc1, active compounds read low 1.01 | locus YGL248W, strain PDE1, active compounds read low 1.02 | locus YGL253W, strain hxk2, active compounds read low 1.01 | locus YGR078C, strain PAC10, active compounds read low 1.01 | locus YGR135W, strain pre9, active compounds read low 1 | locus YGR229C, strain SMI1, active compounds read low 0.994 | locus YGR252W, strain gcn5, active compounds read low 0.976 | locus YHR013C, strain ard1, active compounds read low 1 | locus YHR027C, strain rpn1, active compounds read low 1.04 | locus YHR030C, strain SLT2, active compounds read low 1.02 and 0.958 | locus YHR079C, strain IRE1 (second series), active compounds read low 0.984 | locus YHR079C, strain IRE1, active compounds read low 0.957 | locus YHR094C, strain hxt1, active compounds read low 0.989 | locus YHR129C, strain ARP1, active compounds read low 1.02 | locus YHR142W, strain chs7, active compounds read low 1.01 | locus YHR200W, strain rpn10, active compounds read low 0.988 | locus YIL066C, strain RNR3, active compounds read low 1.02 | locus YIL073C, strain SPO22, active compounds read low 0.994 | locus YIL125W, strain kgd1, active compounds read low 0.995 | locus YIR030C, strain dcg1, active compounds read low 0.987 | locus YJL092W, strain hpr5, active compounds read low 0.978 | locus YJL095W, strain BCK1 (second series), active compounds read low 1.03 | locus YJL095W, strain BCK1, active compounds read low 0.999 and 0.951 | locus YJL115W, strain asf1, active compounds read low 1.01 | locus YJL129C, strain trk1, active compounds read low 1.03 | locus YJL134W, strain LCB3, active compounds read low 1.02 | locus YJL154C, strain vps35, active compounds read low 1.01 | locus YJL164C, strain tpk1, active compounds read low 0.988 | locus YJL166W, strain qcr8, active compounds read low 1.01 | locus YJL168C, strain set2, active compounds read low 0.99 | locus YJL187C, strain SWE1 (second series), active compounds read low 1.02 | locus YJL187C, strain SWE1, active compounds read low 0.993 | locus YJR043C, strain POL32, active compounds read low 0.902 | locus YJR066W, strain TOR1, active compounds read low 0.901
